Only some compounds are listed: those with a hit (about 2.6% of all), similar ones and a draw of the others.
Nrf2 inh: Nrf2 pathway inhibition. A549 ARE-Fluc reporter, luciferase luminescence, 18-24 h. Potency, µM (doses to about 46 µM), actives largely listed as inhibitors. actives 2.1% (n = 360,000). AID 504444; also: nearly all actives have a fitted effect of over 60% in size
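Cells were seeded and rested 2 h, then exposed to compounds for 18-24 h. CellTiter-Fluor was read first as a viability measure. BugLite was added 15 min before the final luminescent read of ARE-luciferase activity in A549 cells.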
Nrf2 activator: Nrf2 pathway activation | AID 624171 | Potency, µM (highest dose often 46.1 µM), most hits filed as activators | actives 0.31% (n = 410,000) | AREc32 ARE-luciferase reporter (MCF7-derived line), luminescence, 24 h; also: nearly all actives have a fitted effect of over 65% in size
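Luminescent ARE reporter assay in AREc32_Fluc cells: overnight plating at 37 deg C, 24 hr compound incubation, Steady-Glo added, 30 min RT before reading.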
AT treatment: potential ataxia-telangiectasia treatment; F2112 A-T fibroblasts, KAP-1 phosphorylation AlphaLISA; neocarzinostatin DNA damage 30 min before lysis; Potency, µM (titrated, usually from 57.5 µM), actives largely listed as activators; actives 0.19% (n = 320,000); AID 485349; also: nearly all actives have a fitted effect of over 45% in size
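ATM-like activity read as KAP-1 phosphorylation via AlphaLISA donor/acceptor antibody pairs after lysis and 6 hr at 25C. Cells were ATM-null patient fibroblasts (F2112, hTERT), dosed 60 min, then exposed to the DSB inducer NCS for 30 min.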
A549 tox: counter-screen for Nrf2 inhibitors: cytotoxicity in A549 cells; A549 ARE-Fluc cells, CellTiter-Fluor viability, 18-24 h; Potency, µM (titrated, usually from 46 µM), usual class: inhibitors; actives 0.16% (n = 390,000)
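A549 ARE-Fluc cells in 5% FBS OPTI-MEM, 5000 cells/well, rested 2 h then exposed to compounds in concentration-response for 18-24 h at 37 °C. Viability by CellTiter-Fluor fluorescence (Ex 405/Em 525) after 30 min; luciferase luminescence (BugLite, 15 min, RT) read afterwards.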
TCR activator: T cell receptor activation. AID 504894. Potency, µM (top dose mostly 9.22 µM), usual class: activators. primary human leukocytes, anti-CD3, IL-2 HTRF, 48 h. 330,000 tested, under 10 active
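IL-2 release read by HTRF sandwich (Eu cryptate donor, d2 acceptor, 665 nm emission) after 48 hr exposure of primary human leukocytes to compound together with anti-CD3 beads in the absence of co-stimulatory signals.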
CCT chaperon mod: modulators of cytosolic chaperonin (CCT/TRiC) activity; purified chaperonin ATPase assay, HTRF ADP detection, 30 min; activity change, % (no concentration beside the values), hits read low; actives 0.3% (n = 360,000); in the data active = activity change below about -30%
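TRiC at 40 or 20 nM final (batch-dependent) in 30 mM Tris pH 7.4, 100 mM KCl, 5 mM MgCl2, 1 mM DTT, with compound at single 76 uM and 10 uM ATP, 30 min at 37 deg C. ADP detected by HTRF Transcreener, 665/615 ratio.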
Hits are given with their value; – = inactive; ? = inconclusive; · = no result given; [ ] = dose if it differs, or a comment. Unless noted, calls follow the shape of the dose curve; as a rule, active = well fitted curve in the direction sought with a large enough effect; inconclusive = small, poorly fitted or top-dose-only effect, or another doubt; inactive = no such curve, though single readings can be large; an effect the other way counts as inactive or inconclusive.

SMILES	Nrf2 inh	Nrf2 activator	AT treatment	A549 tox	TCR activator	CCT chaperon mod
COc1ccc(Br)cc1CN(C)C(=O)c1ccc2c(c1)NC(=O)C(C)S2 (stereo not given)	–	–	–	–	–	–
Cc1ccc(/C=C2\SC(=S)N(CCCC(=O)Nc3ccc(O)cc3)C2=O)cc1	16µM	–	–	–	–	–
Cc1ccccc1OCc1ccc(-c2nc(C#N)c(NCc3cccnc3)o2)o1	12µM	–	·	–	·	·
COc1cc(C=O)ccc1OCCOCCOc1ccccc1Cl	–	–	–[11.5 µM]	–	–	–
Cc1ccccc1S(=O)(=O)N(CC(O)CN1C(=O)NC(C)(C)C1=O)c1ccccc1 (stereo not given)	–	–	–	–	–	–
CCN(CC)C(=O)CSc1nc(C)cc(-c2cccs2)c1C#N	–	–	–	–	–	-34.0
S=C(NCCCN(Cc1ccc(Cl)c(Cl)c1)c1ccc(Br)cn1)NCCc1cnc[nH]1	–	·	·	–	·	·
Cc1ccc(-c2cn3nc(-c4ccccc4)c(-c4ccccc4)nc3n2)cc1	?	–	28µM	–	–	–
Cc1nnc(NC(=O)CSc2nccn2-c2ccc(F)cc2)s1	–	–	–	–	–	–
C=CCN1C(=O)/C(=C/C(=O)OC)S/C1=N\NC(=O)c1ccccc1	–	–	10µM	–	–	–
Cc1ccc2oc(=O)c(/C=C(\O)c3cccs3)nc2c1	?	15.8µM	–	–	–	–
O=C(c1ccc2c(c1)N(Cc1ccccc1)C(=O)c1ccccc1S2=O)N1CCC(Cc2ccccc2)CC1 (stereo not given)	?	–	·	–	·	·
S=c1nc(-c2ccccc2)oc2c1CCCC2	?	11µM	–	–	–	–
O=C1COc2ccc(C(=O)CSc3ccccc3C(=O)O)cc2N1	–	–	–	–	–	–
Cc1ccc(/C=C2\SC(=S)N(CCCC(=O)Nc3ccccn3)C2=O)cc1	2.3µM	–	–	?	–	–
Cc1ccccc1CS(=O)(=O)c1cnc2ccccc2n1	–	8.9µM	–	–	–	–
O=C(CNC(=O)c1ccccc1)OC(Cc1ccccc1)C(=O)Nc1cc(C(F)(F)F)ccc1Cl (stereo not given)	–	·	·	–	·	·
CCCOc1ccc(C(=O)NNC(=S)NC(=O)c2cccs2)cc1	7.3µM	–	–	–	–	–
COc1ccccc1NC(CC(=O)c1ccccc1)C(=O)OCC(=O)c1ccc(C)c(C)c1 (stereo not given)	?	12.6µM	–	–	–	–
COc1cc(C=O)ccc1OCCCCOc1ccccc1[N+](=O)[O-]	–	–	–	–	–	–
Cc1cccc(OCC(=O)NCCCNC(=O)c2cccnc2)c1	?	–	–	–	–	–
COC(=O)/C(=C\c1cccnc1)NC(=O)c1ccc(OCc2ccccc2)cc1	16µM	–	–	–	–	–
CCN(CC)S(=O)(=O)c1cccc(NC(=O)c2cccc(S(=O)(=O)N3CCCC3)c2)c1	?	–	–	–	–	-56
Nc1nc(Nc2cc(F)cc(F)c2)nc(NC2CCCC2)n1	–	·	·	–	·	·
CCOc1cccc(-c2c(C(=O)N/N=C/c3ccc(C)s3)nnn2-c2nonc2N)c1	–	–	–	–	–	–
O=C(CSc1nc2ccccc2c(=O)n1-c1ccccc1)N1CCc2ccccc2C1	?	–	–	–	–	–
CCOC(=O)CSc1nc2c([nH]c3ccccc32)c(=O)n1-c1ccc(OCC)cc1	·	–	·	–	·	·
COC(=O)C(=Cc1ccc(OCc2ccc([N+](=O)[O-])cc2)c(OC)c1)C(=O)OC	?	8.91µM	–	?	–	–
Cc1ccc(Cl)cc1N1CCN(c2cccc[n+]2C)CC1	8.2µM	–	–	–	–	–
CCOc1ccc(-c2c(C(=O)N/N=C/c3cccs3)nnn2-c2nonc2N)cc1	11.6µM	–	–	–	–	–
